# Only some compounds are listed: those with a hit (about 4.8% of all), similar ones and a draw of the others.
# APP 5'UTR act – activators of APP 5'UTR luciferase reporter, primary screen, SH-SY5Y cells; SH-SY5Y APP 5'UTR luciferase reporter, luminescence; zero percent = DMSO vehicle wells; activation, % at 2 µM; hit rate 1% among 190,000;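 active means activation above a set limit, based on mean plus 3 SD of controls, cut at about 140% in these data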
# Hsp70 activator – Hsp70 transcriptional activators, primary screen, cell-based, HeLa, Hsp70 promoter luciferase, luminescence, 10 µM; HeLa Hsp70 promoter luciferase reporter; scaled: vehicle 0, proteasome-inhibitor control 100%; activation, % at 10 µM; hit rate 0.04% among 200,000; AID 1203, 2008;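 active means activation above the mean across all tested compounds plus 3 SD, cutoff set per campaign, cut at about 5.5% in these data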;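 further: 100% = MG132 at 30 µM as the positive control and 0% = DMSO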
# Wee1 stabilizer – Wee1 degradation inhibitors, primary screen, cell-based, HeLa, Wee1K328M-luciferase, luminescence. AID 1321, 2008. hit rate 1.2% among 220,000. HeLa Luc-Wee1K328M stability; 100% = proteasome inhibitor MG132 effect. Wee1-like protein kinase (Homo sapiens), P30291. reporter increase, % at 5 µM;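 active means activation above the mean of all tested compounds plus 3 SD, set per screening run, cut at about 8.8% in these data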;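 further: cells exposed to compound for 20 h before luminescence read; 0% = DMSO alone and 100% = MG132 at 30 µM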
# Target sequence (P30291 whole entry K328M): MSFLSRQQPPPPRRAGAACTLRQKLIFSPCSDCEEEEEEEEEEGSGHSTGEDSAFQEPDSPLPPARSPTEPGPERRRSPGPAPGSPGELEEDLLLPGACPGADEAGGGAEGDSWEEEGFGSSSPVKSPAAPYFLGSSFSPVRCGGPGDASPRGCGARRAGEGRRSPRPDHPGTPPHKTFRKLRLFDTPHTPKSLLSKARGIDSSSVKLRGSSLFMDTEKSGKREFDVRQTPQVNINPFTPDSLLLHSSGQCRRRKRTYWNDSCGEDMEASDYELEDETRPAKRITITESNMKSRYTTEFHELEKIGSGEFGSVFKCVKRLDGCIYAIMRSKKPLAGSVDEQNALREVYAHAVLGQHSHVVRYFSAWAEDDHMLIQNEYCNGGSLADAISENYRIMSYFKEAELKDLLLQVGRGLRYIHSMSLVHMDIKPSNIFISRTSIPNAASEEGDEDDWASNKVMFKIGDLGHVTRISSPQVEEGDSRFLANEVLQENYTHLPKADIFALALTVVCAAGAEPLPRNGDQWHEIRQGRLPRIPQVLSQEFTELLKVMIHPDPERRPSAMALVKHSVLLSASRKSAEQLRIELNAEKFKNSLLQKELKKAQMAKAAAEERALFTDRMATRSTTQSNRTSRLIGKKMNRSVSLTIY
# APP transl inh – inhibitors of APP translation via 5'UTR reporter, primary screen, APP 5'UTR luciferase, SH-SY5Y cells. inhibition, % at 2 µM. SH-SY5Y APP 5'UTR-luciferase reporter, luminescence. hit rate 0.82% among 190,000;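 active means inhibition above a set limit, derived from the sample mean plus 3 SD, cut at about 45% in these data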
# STAT1 act – STAT1 signaling activators, primary screen, cell-based, HTS, luciferase reporter. AID 932, 2007. hit rate 2.6% among 200,000. activation (% of control), % at 5.5 µM. NIH 3T3 STAT1-luciferase reporter, IFN-gamma, luminescence; 100% = IFN-gamma alone, no compound;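 active means activation above the screen-wide mean activation plus 3 SD, cut at about 130% in these data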;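 further: raw ratio to IFN-gamma control signal so 100% means no change and 0% no light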
# NF-kB expr up – activators of NF-kB expression in neurons, primary screen, cell-based, HTS; human neuronal cells, NF-kB reporter expression; active compounds read high; fold change at 12.5 µM; hit rate 1.6% among 190,000; AID 1239, 2008; in the data active means fold change above about 3.3
# Active calls of the source: *; / = no result shown.
SMILES,APP 5'UTR act,Hsp70 activator,Wee1 stabilizer,APP transl inh,STAT1 act,NF-kB expr up
COCc1[nH][nH]c(=O)c1C=Nc1ccc(OC(F)(F)F)cc1,28,0,4,-28,98,1.4
CN(C)C(=O)c1ccc(COc2ccccc2Br)o1,76,1,-1,-76,132*,2.2
O=C(Nc1nc2ccc(Cl)cc2s1)c1ccc(Br)o1,112,1,1,-112,148*,3.5*
CCOc1c(N2CC(C)OC(C)C2)c(=O)c1=O (configuration not stated),/,/,9.4*,/,/,/
CCC(=O)Nc1ccc(NC(=O)c2cccc(OC)c2)nc1,44,0,-2,-44,129*,1.9
O=C(CCSc1ccc(Cl)cc1)N1CCCCCC1,38,0,3,-38,132*,2.3
CCC(=O)NC(c1ccc(OC)c(OC)c1)c1cc(Cl)c2cccnc2c1O (configuration not stated),-62,0,-3,62*,101,1.1
Cc1cc(NC(=S)NC(=O)C2CC2)ccc1Br,48,0,3,-48,139*,2.2
O=C1c2ccccc2C(=O)N1CCC(=O)N1CCc2ccccc21,9,-1,0,-9,102,/
Cc1ccc(NC(=O)C2COc3ccccc3O2)nc1 (configuration not stated),109,0,1,-110,113,1.8
O=C(CC1COc2ccccc2O1)Nc1ccccn1 (configuration not stated),14,0,-2,-14,102,1.3
Cc1cc(C)n(CC(O)COc2ccc3ccccc3c2)n1 (configuration not stated),19,0,-1,-19,133*,2.2
Cc1nnc(SCC(=O)Nc2cc(-c3cc(C)c(C)cc3C)nn2-c2ccccc2)s1,-6,0,-1,6,92,0.89
c1ccc(-c2ccccc2-c2nc(-c3ccncc3)no2)cc1,-3,0,-2,4,102,0.7
COCCn1c(SCC#N)nnc1-c1ccccc1O,-23,0,0,23,100,1.1
CCOc1ccc(-c2nnc(-c3ccccc3)o2)cc1,114,-1,-2,-114,86,4.2*
O=S(=O)(NC1=NCCCCC1)c1ccc2sc(NS(=O)(=O)c3ccc4ccccc4c3)nc2c1,/,/,-6,/,/,/
Cc1c(O)cc2n(c1=O)-c1ccccc1C2(C)C,-10,0,-2,10,100,0.86
O/N=C/c1ccccc1OCc1ccccc1F,3,0,-2,-3,102,1.7
CCN1C/C(=C\c2cccc([N+](=O)[O-])c2)C(=O)/C(=C/c2cccc([N+](=O)[O-])c2)C1,-96,0,1,96*,101,1
CCC(C(=O)O/N=C(\N)c1cccc(C)c1)c1ccccc1 (configuration not stated),-8,0,1,8,105,1.6
COc1ccccc1C(=O)NNC(=O)c1ccccc1F,60,0,0,-60,138*,2.1
CC(C)N=Cc1c(O)[nH]c2ccccc12,-4,0,0,4,96,1.4
CCOc1ccc(NC(=O)COc2ccccc2)c([N+](=O)[O-])c1,78,0,-1,-78,148*,4.1*
COc1cccc(-n2c(CN3CCN(c4cccc(C)c4)C(C)C3)nc3ccc([N+](=O)[O-])cc3c2=O)c1 (configuration not stated),27,0,-1,-28,101,0.68
Nc1ccc2nc(NC(=O)C3CCCCC3)sc2c1,121,0,0,-121,146*,4.8*
COc1cc2c(=O)c(-c3ccc(O)cc3)coc2cc1OC1OC(CO)C(O)C(O)C1O (configuration not stated),18,1,-3,-18,112,1.2
Cc1ccc(-c2cc(-c3ccccc3)no2)c(O)c1,276*,0,2,-276,113,3.7*
